Source: PubChem BioAssay
AMA1-RON2 inh: inhibitors of Plasmodium falciparum AMA1-RON2 interaction; AlphaScreen AMA1-biotinylated RON2 peptide binding; Potency, µM (series often up to 58.2 µM), for inactives: at the highest dose activity change, negative = inhibition, hits mostly inhibitors; 360,000 tested, 0.2% active; AID 720542;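 note: 0% = vehicle wells and -100% = peptide control; nearly all actives have a fitted effect of over 45% in size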
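AMA1 (3D7) with his tag at 25 nM final met compounds first, then biotinylated RON2 peptide at 25 nM; detection used donor plus acceptor beads, 10 µg/mL apiece, read by AlphaScreen after 30 min at room temperature.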
Pf growth 96h: P. falciparum growth inhibition at 96 hours | 320,000 tested, 6.9% active | Potency, µM (highest dose often 28.7 µM), inactives show top-dose activity change, negative = inhibition, usual class: inhibitors | P. falciparum luciferase reporter growth, 96 h
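P. falciparum expressing integrated firefly luciferase grown in erythrocytes (2% hematocrit, 0.05% parasitemia final) with compounds for 96 hours at 37 C, 5% CO2. Growth inhibition read as loss of luminescence after adding luciferase detection reagent.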
Pf growth 48h: P. falciparum growth inhibition at 48 hours (one generation); Potency, µM (series often up to 28.7 µM), for the others: top-dose activity change, negative = inhibition, hits mostly inhibitors; P. falciparum luciferase growth in erythrocytes, 48 h; 310,000 tested, 5.9% active
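Read-out is firefly luciferase luminescence from an integrated reporter in P. falciparum, so falling signal marks reduced parasite growth. Infected erythrocytes were at 2% hematocrit and 0.1% parasitemia (final) in Albumax-supplemented RPMI 1640.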
HCV inhibitor: inhibitors of hepatitis C virus infection. AID 651820. Huh7.5.1 HCVcc-Cre infection, luciferase reporter, 44 h. Potency, µM (titrated, usually from 41.8 µM), without a hit: at the top dose activity change, negative = inhibition, usual class: inhibitors. 340,000 tested, 3.4% active
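Cells seeded at 1,000/well and cultured 4 h, then compounds added followed by HCVcc-Cre virus (~0.5 moi). After 44 h further culture, luciferase substrate was added, plates held 15 min at room temperature, and luminescence read for 15 sec.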
* = called active by the depositor; ? = inconclusive; . = no result given; [ ] = dose if it differs, or a comment. This is a sample that favours compounds with a hit; in the whole collection about 11% have one here. Calls come from the whole dose curve; as a rule, active = well fitted curve in the direction sought with a large enough effect; inconclusive = small, poorly fitted or top-dose-only effect, or another doubt; inactive = no such curve, though single readings can be large; an effect the other way counts as inactive or inconclusive. Unless noted, % is set by controls: 0 for no effect and ±100 for the full control effect; potency is the fitted concentration of half-maximal effect.

SMILES	AMA1-RON2 inh	Pf growth 96h	Pf growth 48h	HCV inhibitor
CCOC(=O)C1=C(O)C(=O)N(Cc2cccnc2)C1c1ccc(OC)cc1 (centres undefined)	-8.3%	-52.9%[5.75 µM]	21.4%	7.0%
O=C(c1ccc2c3c(cccc13)CC2)C1CCCN(Cc2cccnc2)C1 (centres undefined)	?	?	1.65µM*	22.4µM*
Cc1ccc(S(=O)(=O)C2(C(=O)N3CCN(c4cc(C)ccc4C)CC3)CC2)cc1	-6.5%	-25.9%	?	?
CN=C(Nc1ccc(C(=O)OC)s1)c1ccc(Cl)cc1	-7.8%	-2.8%	-9.3%	-16.2%
O=C(CSc1nnc(COc2ccccc2)o1)N1CCCCC1	-10.5%	20.3%	-22.5%	6.6%
COc1ccc(CC(=O)OC(C)C(=O)NC2CCCCC2C)cc1 (centres undefined)	2.9%	19.7%	?	13.3%
Cn1c(N)c(C(=O)CSc2nn(-c3ccc(F)cc3)c(=S)s2)c(=O)n(C)c1=O	3.2%	?	?	7.08µM*
O=C1NCCCC2c3cc(O)c4ccccc4c3OC12N1CCCCC1 (centres undefined)	.	19.6%	8.28µM*	.
CN(CCC#N)C(=O)Cn1nc(Cc2ccncc2)c2ccccc2c1=O	0.0%	13.1µM*	.	-2.8%
COCCN1C[C@@H](CO)O[C@@H](n2cnc3c(N4CCN(CCO)CC4)ncnc32)C1	-4.9%	.	.	.
COc1ccccc1NS(=O)(=O)c1cccc(C(=O)N/N=C(\C)c2cccnc2)c1	31.9%	?	?	-9.0%
N#CN1CCC(NS(=O)(=O)c2ccc(C(F)(F)F)cc2)C1 (centres undefined)	.	42.4%	?	.
COC(=O)c1ccc(-n2c(CCC(=O)O)ccc2-c2ccccc2)cc1	-3.9%	3.7µM*	-3.3%	7.2%
COc1ccc(-c2nc(CN(C)C(C)c3ccon3)c(C)o2)c(C)c1C (centres undefined)	-18.3%	22.3%	?	10µM*
Cc1ccc(CN2CCSc3ccc(C(=O)NCc4cccnc4)cc32)cc1	-12.2%	40.4%	?	25.1µM*
Cc1cc(C)nc(/N=C(\N)Nc2cccc([N+](=O)[O-])c2)n1	14.0%	10.4µM*	?	?
COC(=O)CCCC1=CC2=CC(=O)C(C)(OC(=O)c3cccs3)C(=O)C2=CN1C1CCCC1 (centres undefined)	-8.6%	?	?	4.1%
COc1ccc(NC(=O)CN(C)C(=O)c2c(-c3c(F)cccc3Cl)noc2C)cc1	-3.6%	?	?	-24.3%
CC[n+]1oc(-c2ccccc2)cc1C	-6.5%	3.3%	?	14.1%
Cc1ccc(OCC(=O)NNC(=O)c2cc3ccccc3o2)cc1C	-11.8%	11.7µM*	28.6%	-4.2%
CN1C(=O)C(=Cc2ccccc2Oc2ccc(Cl)cc2)C(=O)N(C)C1=O	2.5%	-6.7%	-2.7%	23.9%
O=C(Cc1cccc2ccccc12)NCC(=O)N1CCN(Cc2cccc(C(F)(F)F)c2)CC1	2.3%	-15.8%	-6.2%	5.62µM*
CC(C)(C)NC(=O)c1ccncc1	3.1%	10.4µM*	.	10.1%
CCOC(=O)n1c2ccccc2c(=O)n1CCO	-0.8%	.	.	.
O=C(Nc1ccccc1)C1=C[C@@H](c2csc3ccccc23)C[C@@H](OCc2ccc(CO)cc2)O1	-7.2%	9.28µM*	?	0.316µM*
SMILES	AMA1-RON2 inh	Pf growth 96h	Pf growth 48h	HCV inhibitor
COc1ccc(S(=O)(=O)N2CCOCC2)cc1NC(=O)CN(C)CC(=O)Nc1cccc(F)c1	57.1%	.	.	-21.0%
C[C@@H]1CC[C@]2(C(=O)O)CC[C@]3(C)C(=CCC4[C@@]5(C)CC[C@H](O)[C@@](C)(C(=O)O)C5CC[C@]43C)C2[C@]1(C)O (some centres undefined)	12.9%	.	.	33.2%[8.37 µM]
CCCCNC(=O)Cn1nc(Cc2ccncc2)c2ccccc2c1=O	-9.4%	9.28µM*	36.4%	11.4%
Cc1ccc(C(C)C)c(OCc2ccc(C(=O)N/N=C/c3cccc(O)c3O)cc2)c1	40.8%	2.62µM*	1.65µM*	22.4µM*
CCOc1cc(C(=S)N2CCOCC2)ccc1OS(=O)(=O)c1ccc(NC(C)=O)cc1	-0.5%	-23.5%	0.0%	7.08µM*
COc1ccc(OC)c(S(=O)(=O)NCC(c2ccc3c(c2)OCO3)N2CCOCC2)c1 (centres undefined)	4.1%	-3.2%	?	23.8%
C/C(=N\NC(=O)c1c[nH]c2ccccc12)c1ccc(C)s1	26.8%	-15.7%	?	-2.5%
